{"source": "PubChem BioAssay (NCATS)", "note": "Results filed as inconclusive are left out. A call without a number means that no potency is given here. Active and inactive are the calls of the source. The call rests on the fitted dose curve; in most records, active means well fitted inhibition curve with a large enough effect; inconclusive means small, poorly fitted or top-dose-only effect; inactive means no such curve, though single readings can be large or run the other way."}
{"molecular_target": "Retinaldehyde dehydrogenase 3 (Homo sapiens) (UniProt P47895)", "experiment": "qHTS for Inhibitors of the Aldehyde Dehydrogenase Family (ALDH1A3) Primary screen (AID 2061315)", "details": "ALDH inhibition qHTS; series mostly up to 56 µM"}
{"smiles": "Cc1ccc(NS(=O)(=O)c2cc3c(cc2-c2ccccc2)NC(=O)CO3)cc1C", "Potency": "inactive"}
{"smiles": "CSC(Cc1ccc(Cl)cc1)C(=O)Nc1ccc(Cl)cc1C(=O)O", "note": "(stereo not drawn)", "Potency": "inactive"}
{"smiles": "Cc1ccc(CN(C)c2nc(-c3ccccc3C(F)(F)F)nc3ccccc23)cc1", "Potency": "inactive"}
{"smiles": "CC(C)Oc1ccc(-c2csc(N3CCC(C(N)=O)CC3)n2)cc1", "Potency": "inactive"}
{"smiles": "CCn1cnc2c(Nc3ccc(Cc4cccnc4)cc3)nc(C#N)nc21", "Potency": "inactive"}
{"smiles": "Oc1ccc(CNc2ccccn2)c2cccnc12", "Potency": "inactive"}
{"smiles": "COc1cc(O)c(C(CC(=O)N2CC(C)CC(C)C2)c2ccc(C)cc2)c(OC)c1", "note": "(stereo not drawn)", "Potency": "inactive"}
{"smiles": "CC(=O)NC(c1ccco1)c1cc(Cl)c2ccc(N(C)C)nc2c1O", "note": "(stereo not drawn)", "Potency": "inactive"}
{"smiles": "Cc1ccnc(NC(=S)N2CCN(c3ccc(F)cc3)CC2)c1", "Potency": "inactive"}
{"smiles": "Cc1cc(C)n2ncc(C(=O)Nc3ccccc3)c2n1", "Potency": "inactive"}
{"smiles": "O=C(O)c1ccc(-c2ccc(NC(=O)c3cccs3)cn2)cc1", "Potency": "inactive"}
{"smiles": "c1nc(NCCc2cnc[nH]2)c2ccc(-c3ccc4c(c3)OCO4)cc2n1", "Potency": "inactive"}
{"smiles": "Cc1ccc(CNc2ncnc3cc(-c4ccc5c(c4)OCO5)ccc23)o1", "Potency": "inactive"}
{"smiles": "CN(C)c1ccc2c(=O)n3nc(Nc4ccc5c(c4)CCC5)sc3nc2c1", "Potency": "inactive"}
{"smiles": "S=C(Nc1cc(Cl)ccn1)N1CCN(c2ccc(Cl)cc2Cl)CC1", "Potency": "inactive"}
{"smiles": "O=C(Nc1ccc(-c2nc3ccccc3[nH]2)cc1)c1ccc(-c2ccccc2)cc1", "Potency": "inactive"}
{"smiles": "c1ccc(-n2ccc(-c3nnc4n3CCCCC4)c2)cc1", "Potency": "inactive"}
{"smiles": "CCOc1ccc(CCNC(=O)CN(C)C)cc1OCC", "Potency": "inactive"}
